Experimental data as given in PubChem BioAssay (Tox21).
Several values for one entry are separate records, joined by “and”; a condition that tells them apart may be missing. Equal values may be shown once. Records with an inconclusive call do not appear. Where a call stands in place of a potency, no number is given. Activity calls are given as the source filed them. Calls come from the whole dose curve; as a rule, active = well fitted cell-killing curve with a large enough effect in the repeat runs; inconclusive = weak or mixed curves, or effect the other way; inactive = flat fitted curve, though single readings scatter.
Potency is the fitted concentration of half-maximal effect.

Assay: Caspase-3/7 induction in HepG2 cells by small molecules, qHTS cell viability counter screen (AID 1346981); note: nearly all actives have a fitted effect of over 30% in size
Settings: CellTiter-Fluor fluorescence, 17 h; series mostly up to 92.4 µM
Summary of the method: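 In this quantitative HTS counter screen, compounds delivered in DMSO were left on unmodified HepG2 cells for 16 hr at 37 C. Viability was then determined fluorometrically with CellTiter-Fluor, in parallel with caspase-3/7 induction in the same wells.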
With `CCCCNS(=O)(=O)c1ccc(C)cc1` the Potency was “inactive”.
In the case of `C#C[C@]1(OC(C)=O)CC[C@H]2[C@@H]3CCC4=C/C(=N/O)CC[C@@H]4[C@H]3CC[C@@]21CC`, the Potency is reported as “inactive”.
In the case of `O=C1CCc2cc(OCCCCc3nnnn3C3CCCCC3)ccc2N1`, the Potency is reported as “inactive”.
With `CCC(C)(CCC(C)C)C(=O)[O][Sn]([CH3])([CH3])[O]C(=O)C(C)(CC)CCC(C)C` (configuration not stated) the Potency was “inactive”.
In the case of `C=CCn1c(=O)n(CC=C)c(=O)n(CC=C)c1=O`, the Potency is reported as “inactive”.
In the case of `COc1cccc2c1C(=O)c1c(O)c3c(c(O)c1C2=O)C[C@@](O)(C(C)=O)C[C@@H]3O[C@H]1C[C@H](N)[C@H](O)[C@H](C)O1`, the Potency is reported as 30.8 µM (active) and 4.22 µM (active).
For `c1ccc(SSc2ccccc2)cc1`, the Potency was “inactive”.
With `COc1ccc2c(c1)c(CC(=O)OC/C=C(\C)CC/C=C(\C)CCC=C(C)C)c(C)n2C(=O)c1ccc(Cl)cc1` the Potency was “inactive”.
With `Nc1ccc(Oc2ccc(Cl)cc2)cc1` the Potency was “inactive”.
For `CC(C(=O)O)c1ccc2c(c1)[nH]c1ccc(Cl)cc12` (configuration not stated), the Potency was “inactive”.
In the case of `C#C[C@]1(OC(C)=O)CC[C@H]2[C@@H]3CCC4=C[C@@H](OC(C)=O)CC[C@@H]4[C@H]3CC[C@@]21C`, the Potency is reported as “inactive”.
In the case of `C=CC(=O)Nc1cc2c(Nc3ccc(F)c(Cl)c3)ncnc2cc1OCCCN1CCOCC1`, the Potency is reported as 5.96 µM (active).
For `CCN1C(=O)c2ccccc2C1Nc1ccc(OCCN2CCCCC2)cc1` (configuration not stated), the Potency was “inactive”.
In the case of `CCCCCCC1CCCC(=O)O1` (configuration not stated), the Potency is reported as “inactive”.
With `CCc1oc2ccccc2c1C(=O)c1cc(I)c(O)c(I)c1` the Potency was “inactive”.
With `NC(=S)NC(N)=S` the Potency was “inactive”.
In the case of `O=C(/C=C/c1ccc(O)c(O)c1)O[C@@H](C(=O)O)[C@@H](OC(=O)/C=C/c1ccc(O)c(O)c1)C(=O)O`, the Potency is reported as “inactive”.
